Bioassay records as filed in PubChem.
Shown is part of a subset that was picked to be rich in hits.
Pf Dd2 inh – Plasmodium falciparum Dd2 growth inhibition | P. falciparum Dd2 growth, SYBR Green, 72 h | Potency, µM (top dose mostly 28.9 µM), usual class: inhibitors | actives 4.3% (n = 120,000) | AID 1347417; active means well fitted inhibition curve with a large enough effect; further: nearly all actives have a fitted effect of over 65% in size
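Infected erythrocytes (Dd2, 0.3% parasitemia, 2.5% hematocrit final) are added to compound in RPMI-1640/Albumax II medium, grown 72 h at 37C in low oxygen, then lysed with saponin/Triton-X containing SYBR Green and read by fluorescence.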
Numbers stand for hits; . = inactive; [ ] = another dose, or the depositor's remark.

SMILES | Pf Dd2 inh
CC1=C[C@@H](CN2CCN(c3ncccn3)CC2)[C@H](C(C)C)C[C@H]1Cc1nnc(Cc2c[nH]c3ccccc23)o1 | 3.5µM
COc1ccc(CCC(=O)N2C[C@@H](C(N)=O)[C@H](c3nc(C)no3)C2)cc1OC | .
Cc1ccccc1CN1Cc2nc(-c3cnn(C)c3)ccc2OCC1=O | .
CCN1CCN(CC(O)COc2cccc(CNCCc3cccc(C)n3)c2)CC1 (stereo not drawn) | .
COCCn1cnc2ccc(OCc3ccc(Cl)cc3)nc2c1=O | 11µM
C[C@@H]1C(=O)O[C@H]2[C@H]1CC[C@@]1(C)Cc3sc(NC(=O)c4ccc(F)c(Cl)c4)nc3[C@@H](C)[C@H]21 | 11µM
Cc1cccc(-n2ncc(C(=O)Nc3ccc4c(c3)OCO4)c2C2CCN(C(=O)OC(C)(C)C)CC2)c1 | 10µM
COc1cccc(NC(=O)Cn2c(C)cc3nc4n(c(=O)c32)CCCCC4)c1 | .
COCc1cc(N2CCC(c3cccc(OC)c3OC)C2)ncn1 (stereo not drawn) | .
Cc1nn(-c2cccc(Br)c2)c(C)c1[C@@H]1C=C[C@@H](NC(=O)CC(C)(C)CC(=O)O)C1 | 8.9µM
Cc1noc(C)c1S(=O)(=O)N1CCC2(CC1)NCCc1c2[nH]c2ccccc12 | 5.01µM
C[C@]1(CO)[C@H]2Cc3sc(NC(=O)COc4ccccc4)nc3[C@@H](CC(=O)O)[C@]2(C)CC[C@H]1O | .
CCOC(=O)c1cc(-c2ccccc2)n(CC(=O)NCc2ccccc2)c1C | .
CCCCN1CC(c2nc3ccccc3n2CCCCOc2ccccc2C)CC1=O (stereo not drawn) | 10µM
Cc1cc(C(=O)N2CCC3(CC(=O)Nc4ccccc4N3)C2)ccc1Cl (stereo not drawn) | .
Cc1nc(-c2c3n(c(=O)n(CC(=O)Nc4cccc(C(C)C)c4)c2=O)CCCCC3)no1 | .
CN1C(=O)c2cccn2CC1C(=O)N1CCCC1 (stereo not drawn) | .
CC1=C[C@@H](CNS(=O)(=O)c2ccccc2)[C@H](C(C)C)C[C@H]1CC(=O)NCCN(C)C | .
CC(=O)Nc1ccc(CN2CCn3c(nnc3-c3ccncc3)C2)cc1 | .
O=C(c1cccs1)N1CC[C@H](c2nnc(-c3ccc(Cl)cc3)o2)C1 | .
Cc1ccccc1S(=O)(=O)N1CCn2c(n[nH]c2=O)C1 | .
Cc1ccc(C)c(CNC(=O)C2(c3ccc(NS(C)(=O)=O)cc3)CCCCC2)c1 | .
COc1ccc(C2(C(=O)NC3CCc4nnc(C)n4CC3)CC2)cc1 (stereo not drawn) | .
CC(C)CCNC(=O)c1cnc2n1CCN(Cc1ccc(C(C)C)cc1)CC2 | .
Cc1cccc(-c2nocc2CCC(=O)NC2CCN(Cc3ccccc3)CC2)c1 | .
SMILES | Pf Dd2 inh
O=C(NC1CCCCC1)C1CC(=O)N(c2n[nH]c3cccc(F)c23)C1 (stereo not drawn) | .
CCN1c2cc(C(=O)Nc3cccc(F)c3)ccc2C(=O)N2CCCCC21 (stereo not drawn) | .
COc1nc2ccccc2cc1CN1CCC2(C1)CN(C)C(=O)O2 (stereo not drawn) | .
CCOc1ccccc1CN1CCN(C(=O)CC2CCOCC2)CC1 | .
Cc1ccccc1NC(=O)CSc1nc2ccccc2c2nc(CCn3cncc3C)nn12 | .
CN(C)c1cccc(-c2cn(C)c(=O)n3cc(CN4CC[S+](=O)([O-])CC4)nc23)c1 | .
Cc1ccc(N2C(=O)c3n[nH]c(C)c3C2c2ccccc2Cl)cc1 (stereo not drawn) | .
CC(C)N1CCN(C(=O)c2ccc3c(c2)C(O)CCCCCN3C)CC1 (stereo not drawn) | .
Cc1nc2scc(CC(=O)N3CCCC3)n2c(=O)c1-c1cc(C)n(-c2ccc(C(C)C)cc2)n1 | .
O=C(C1CCCC1)N1CCN(C(=O)N2CC3CC(C2)[C@H]2CCCC(=O)N2C3)CC1 (stereo partly drawn) | .
CC(=O)NC1CC2(CCN(C(=O)Cc3ccc(O)cc3)CC2)c2ccccc21 (stereo not drawn) | .
COc1ccc(Cl)cc1NC(=O)C1CCN(c2nnc(C)c3c(C)n(-c4ccccc4)nc23)CC1 | .
Cc1ccc(-n2c(=O)c3cccnc3n2CC(=O)Nc2ccc(C)cc2Cl)cc1 | .
O=C(NCC1CCN(Cc2cccc(F)c2)CC1)c1cc2ccc3cccnc3c2[nH]1 | 7.1µM
Cc1ccc(Cn2c(C3CCN(C(=O)Cc4cccc(F)c4)CC3)n[nH]c2=O)cc1 | .
N#Cc1cccc(CN2CCc3nc(N4CCOCC4)[nH]c(=O)c3CC2)c1 | .[5.79 µM]
CCOC(=O)c1[nH]c(C)c(CCC(=O)N2CCN(c3cc(Cl)ccc3C)CC2)c1C | 0.56µM
COc1cc(CN2CCN(Cc3cnc(SC)nc3)CC2CCO)cc(OC)c1 (stereo not drawn) | .
Clc1ccccc1C1(c2ccnc(C3CCCC3)n2)CCNCC1 | 3.98µM
COc1cccc(CC(=O)N2CCC3(CC2)CC(Cc2nc(-c4ccncc4)no2)CCO3)c1 (stereo not drawn) | .
Cc1ccc(N2CCN(c3cc(C)nc4c(-c5ccc(Cl)cc5)c(C)nn34)CC2C)cc1 (stereo not drawn) | .
Cc1nc(C)c(CC(=O)N(Cc2ccccc2)Cc2scnc2C)s1 | .
CN(Cc1cccnc1)c1ccc2ncc(Nc3ccc4c(c3)OCO4)n2n1 | 7.9µM
CCCNC(=O)N1CCC2(CC1)CC(N(C(=O)NC(C)C)C1CC1)CCO2 (stereo not drawn) | .
COc1cccc(NC(=O)C2CCN(S(=O)(=O)c3ccc4[nH]c5c(c4c3)CCCCC5)CC2)c1 | .
SMILES | Pf Dd2 inh
COCCNC(=O)C[C@@H]1C[C@@H](C(C)C)[C@H](CNC(=O)CCC(=O)O)C=C1C | .
CS(=O)(=O)N1CCC(CC(=O)NC2CCCCC2)C1 (stereo not drawn) | .
COc1ccccc1N1CCCc2ncc(C(=O)N3CCCC[C@@H]3Cc3ccccc3)cc21 | 4.47µM
CC(C)CN1C(=O)c2cccn2CC1C(=O)NCc1cccs1 (stereo not drawn) | .
Cc1cccc(C(=O)N2CCCCCNC(=O)[C@@H]3CCCC[C@@H]32)c1 | .
O=C(N[C@@H]1CN(Cc2ccoc2)C[C@H]1CO)c1cccnc1 | .
CC1=C[C@@H](CNC(=O)COc2ccccc2)[C@H](C(C)C)C[C@H]1CC(=O)NCCN(C)C | .
COCC1CN(C2CCC2)CC12CCN(C(=O)c1ccc(OC)c(F)c1)CC2 (stereo not drawn) | 5.01µM
CCN(CC)Cc1cnc2c(C(=O)Nc3ccc(OC)cc3)cnn2c1 | .
COCCN1C(=O)CS(=O)(=O)C12CCN(C(=O)COc1ccc(Cl)cc1)CC2 | .
CN1C[C@@H](NC(=O)c2ccc(F)cc2)C[C@H]1c1nc(-c2ccc(Cl)cc2)no1 | .
CCOC(=O)c1c(C)sc(-c2c(-c3ccc(OC)c(F)c3)[nH]c3c2c(=O)[nH]c(=O)n3C)c1O | .[5.79 µM]
CC(C)(C)CN1CCNc2cc(Nc3cccnc3)ncc2C1 | .
O=C(c1ccc(OC2CCN(C(=O)c3ccsc3)CC2)nc1)N1CCOCC1 | .
CC(=O)c1ccc(-c2nc(C3CCOC3)no2)s1 (stereo not drawn) | .
COc1cc(NC(=O)C2(Cc3cccnc3)CCCCC(=O)N2)cc(OC)c1 (stereo not drawn) | .
Cc1cccc(N2Cc3c(ncnc3N3CCOCC3)CN(C)C2=O)c1 | .
Cc1cccc(CC(=O)N2CCC(Nc3cccn4ncnc34)CC2)c1 | 11µM
CCc1ccc(C(=O)N2CCC3(CC2)OCC(C(=O)N2CCCC2)N3C(=O)c2cccc(C)c2)cc1 (stereo not drawn) | .
CCN(C(=O)C1CCN(S(=O)(=O)c2ccc3c(c2)CCCN3C(C)=O)CC1)c1cccc(C)c1 | 13µM
O=C(NCc1ccccc1)C1CCC(=O)N1C1CCN(C(=O)c2ccc3c(c2)OCO3)CC1 (stereo not drawn) | .
